Records with an inconclusive call do not appear. Active and inactive are the calls of the source. The call rests on the fitted dose curve; in most records, active means well fitted curve in the direction sought with a large enough effect; inconclusive means small, poorly fitted or top-dose-only effect, or another doubt; inactive means no such curve, though single readings can be large; an effect the other way counts as inactive or inconclusive.

Among the data in PubChem BioAssay (NCATS) are Potency values, retold here.

The nature of test [1]: NS1 protein of Zika virus - qHTS assay to identify small molecule inhibitors in human HEK 293 cells (AID 1347053). Further: series mostly up to about 46 µM; nearly all actives have a fitted effect of over 55% in size. In outline:
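HEK 293 cells, seeded 20 h at 37 C, were pretreated with compound 1 h, then infected with ZIKV MR766 (MOI = 0.5) for 24 h. NS1 was read by TR-FRET with two anti-NS1 antibodies, normalized to uninfected and infected wells.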
Background: In qHTS, concentration-response curves come from the screen itself.

A short description of test [2]: qHTS of pediatric cancer cell lines to identify multiple opportunities for drug repurposing: Primary screen for TC32 cells (AID 1347089). Further: nearly all actives have a fitted effect of over 60% in size. In short, it runs like this: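 Luminescent ATP read-out (CellTiter-Glo) of metabolically active TC32 cells after 48 h exposure. Concentration-response curves came from 11-point (MIPE, 0.78 nM–46 µM) or 8-point (NPC, 0.59 nM–46 µM) primary titrations; follow-up used 11 points.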

A short description of test [3]: qHTS of pediatric cancer cell lines to identify multiple opportunities for drug repurposing: Primary screen for DAOY cells (AID 1347090). Further: series mostly up to about 46 µM; nearly all actives have a fitted effect of over 55% in size. In short, it runs like this: (§1)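 Cell viability, CellTiter-Glo luminescence; 500-1,000 cells/well, 8- or 11-point titration, 48 h compound exposure at 37 degrees C, 5% CO2. Controls: DMSO neutral, bortezomib 2.3 µM final as positive.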

Test [4] in a line: qHTS of pediatric cancer cell lines to identify multiple opportunities for drug repurposing: Primary screen for SJ-GBM2 cells (AID 1347091). In short, it runs like this:
as §1

Test [5] is described as follows: qHTS of pediatric cancer cell lines to identify multiple opportunities for drug repurposing: Primary screen for A673 cells (AID 1347092). Further: nearly all actives have a fitted effect of over 45% in size. In outline: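 Cell viability of A673 measured by CellTiter-Glo ATP luminescence after 48 hours compound exposure. Dilution series spanned 0.78 nM to 46 µM (MIPE, 11-point) or 0.59 nM to 46 µM (NPC, 8-point); bortezomib 2.3 uM positive control.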

The nature of test [6]: qHTS of pediatric cancer cell lines to identify multiple opportunities for drug repurposing: Primary screen for SK-N-MC cells (AID 1347093). Further: potency means the concentration at half of the fitted maximal effect. In outline:
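Metabolically active cells were quantified by ATP-dependent luminescence (CellTiter-Glo, 15 min at room temperature) following 48 h treatment. Cells had been plated at 500-1,000 per well and settled for 5 h beforehand.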

Test [7] in a line: qHTS of pediatric cancer cell lines to identify multiple opportunities for drug repurposing: Primary screen for BT-37 cells (AID 1347094). Further: series mostly up to about 57 µM. In outline:
(§2)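 500-1,000 cells/well; 5 h pre-incubation 37 °C/5% CO2; compound pinned; 48 h; CellTiter-Glo, 15 min RT; luminescence. MIPE 11-pt from 0.78 nM, NPC 8-pt from 0.59 nM final. Bortezomib 2.3 µM final as positive control.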

A short description of test [8]: qHTS of pediatric cancer cell lines to identify multiple opportunities for drug repurposing: Primary screen for U-2 OS cells (AID 1347096). Further: nearly all actives have a fitted effect of over 50% in size. In outline:
(§3)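 Cells (500-1,000/well) rested 5 h, then received compounds for 48 h; metabolically active cells were measured by CellTiter-Glo luminescence. Final concentrations spanned up to 46 µM (MIPE, 11-point) or 0.59 nM-46 µM (NPC, 8-point) in primary screens, 11-point in follow-ups.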

Test [9] in a line: qHTS of pediatric cancer cell lines to identify multiple opportunities for drug repurposing: Primary screen for SK-N-SH cells (AID 1347098). Further: nearly all actives have a fitted effect of over 65% in size. In outline:
as §3

The nature of test [10]: qHTS of pediatric cancer cell lines to identify multiple opportunities for drug repurposing: Primary screen for NB1643 cells (AID 1347099). Further: nearly all actives have a fitted effect of over 50% in size. In outline: as §2
The nature of test [11]: qHTS of pediatric cancer cell lines to identify multiple opportunities for drug repurposing: Primary screen for LAN-5 cells (AID 1347100). Further: potency means the concentration at half of the fitted maximal effect. In outline:
as §3

Test [12] in a line: qHTS of pediatric cancer cell lines to identify multiple opportunities for drug repurposing: Primary screen for BT-12 cells (AID 1347101). Further: nearly all actives have a fitted effect of over 25% in size. In short, it runs like this:
as §3

Test [13] can be described thus: qHTS of pediatric cancer cell lines to identify multiple opportunities for drug repurposing: Primary screen for Rh18 cells (AID 1347102). Further: nearly all actives have a fitted effect of over 65% in size. In outline:
as §3

A short description of test [14]: qHTS of pediatric cancer cell lines to identify multiple opportunities for drug repurposing: Primary screen for OHS-50 cells (AID 1347103). Further: nearly all actives have a fitted effect of over 40% in size. In outline:
as §3

Test [15] is described as follows: qHTS of pediatric cancer cell lines to identify multiple opportunities for drug repurposing: Primary screen for Saos-2 cells (AID 1347097). Further: nearly all actives have a fitted effect of over 40% in size. In outline: as §2
The nature of test [16]: qHTS of pediatric cancer cell lines to identify multiple opportunities for drug repurposing: Primary screen for NB-EBc1 cells (AID 1347095). In short, it runs like this:
as §2

For the compound `COc1ccc(/C(C)=C/C(=O)O)c(OC)c1`, the Potency result in [1], in test [2], in [3], in test [4], in [5] and in test [6] was “inactive” throughout. Further, the Potency result in test [7], in test [8], in test [9], in [10], in test [11] and in [12] was “inactive” in each case. Further, the Potency result in test [13] and in test [14] was “inactive” in each case.
`CC[N+]1(CC)CCC(=C(c2ccccc2)c2ccccc2)C1C` (stereo unspecified): the Potency entry in test [1], in test [2], in test [3], in test [4], in test [5] and in test [7] was “inactive” throughout. Also, the Potency result in [8], in test [15], in [9], in test [10], in test [11] and in test [13] was “inactive” in each case. For the same compound, the Potency in test [6] was 18.8 µM (active).
On to `CN(C)CCN(Cc1ccsc1)c1ccccn1`, for which the Potency result in test [1], in test [2], in test [3], in test [4], in [5] and in test [6] was “inactive” throughout. For the same compound, the Potency result in test [7], in test [8], in test [15], in test [9], in [10] and in [12] was “inactive” in each case. Also, the Potency result in [13] and in test [14] was “inactive” in each case. The Potency in test [11] was 0.001 µM (active).
Take `CCOC(=O)NNc1nncc2ccccc12`: the Potency entry in test [1], in [2], in test [3], in test [4], in test [5] and in test [6] was “inactive” throughout. The Potency entry in test [7], in test [16], in [9], in test [10], in test [11] and in test [12] was “inactive” each time. Besides, the Potency entry in test [13] and in test [14] was “inactive” each time.
In the case of `CC(C)C[C@H](NC(=O)CNC(=O)[C@H](Cc1ccc(O)cc1)NC(=O)[C@H](CO)NC(=O)[C@H](Cc1c[nH]c2ccccc12)NC(=O)[C@H](Cc1cnc[nH]1)NC(=O)[C@@H]1CCC(=O)N1)C(=O)N[C@@H](CCCN=C(N)N)C(=O)N1CCC[C@H]1C(=O)NCC(N)=O` (stereo in doubt), the Potency result in [1], in test [2], in [3], in [4], in [5] and in test [7] was “inactive” in each case. Also, the Potency entry in [16], in test [8], in test [15], in [9], in [10] and in test [11] was “inactive” in each case. Also, the Potency result in test [12], in test [13] and in [14] was “inactive” in each case.
On to `O=C(O)/C=C(\CC(=O)O)C(=O)O`, for which the Potency result in test [1], in [2], in [3], in [4], in [5] and in [6] was “inactive” throughout. In addition, the Potency entry in test [8], in [15], in test [9], in test [10], in test [11] and in test [12] was “inactive” in each case. The Potency entry in test [13] and in test [14] was “inactive” each time.
Take `CCOc1ccc(NS(=O)(=O)c2ccc(N)cc2)nn1`: the Potency result in test [1], in test [2], in [3], in test [4], in [5] and in [7] was “inactive” throughout. The Potency result in test [16], in test [8], in test [15], in [9], in test [10] and in [11] was “inactive” throughout. Besides, the Potency result in [12], in test [13] and in test [14] was “inactive” each time.
Turning to `NS(=O)(=O)c1cc2c(cc1Cl)CN(C1CCCCC1)C2=O`, the Potency result in [1], in [2], in test [3], in test [4], in test [5] and in test [6] was “inactive” each time. Moreover, the Potency result in [7], in test [8], in test [15], in [9], in test [10] and in test [11] was “inactive” in each case. Besides, the Potency entry in test [12], in test [13] and in test [14] was “inactive” in each case.
Turning to `O=C(COCCOCCOCC(=O)Nc1c(I)cc(I)c(C(=O)O)c1I)Nc1c(I)cc(I)c(C(=O)O)c1I`, the Potency entry in test [1], in [2], in test [3], in test [4], in test [5] and in test [7] was “inactive” each time. Moreover, the Potency result in test [16], in test [8], in test [15], in [9], in test [10] and in [11] was “inactive” each time. Also, the Potency result in test [12], in test [13] and in [14] was “inactive” throughout.
With `CN1C(=O)CC(C)(c2ccccc2)C1=O` (stereo unspecified), the Potency entry in [1], in [2], in test [3], in [4], in [5] and in [7] was “inactive” each time. For the same compound, the Potency entry in test [16], in test [8], in [9], in test [10], in test [11] and in test [12] was “inactive” throughout. For the same compound, the Potency entry in [13] and in test [14] was “inactive” in each case.
Turning to `N[C@@H](Cc1cc(I)c(O)c(I)c1)C(=O)O`, the Potency entry in [1], in [2], in [3], in test [4], in [5] and in test [7] was “inactive” in each case. Besides, the Potency result in [16], in test [8], in test [9], in test [10], in test [11] and in [12] was “inactive” throughout. For the same compound, the Potency result in test [13] and in [14] was “inactive” in each case.
`C/C(=C(/OCCOc1ccc(Cl)cc1)c1ccc(Cl)cc1Cl)n1ccnc1`: the Potency entry in test [1], in test [2], in test [3], in test [4], in [7] and in [16] was “inactive” throughout. Also, the Potency result in [8], in [15] and in test [13] was “inactive” each time. Also, the Potency in test [6] is 21.1 µM (active).
For `O=C(OCC(O)CO)c1ccccc1Nc1ccnc2c(C(F)(F)F)cccc12` (stereo unspecified), the Potency result in test [1], in test [2], in test [3], in test [4], in test [5] and in [7] was “inactive” throughout. The Potency entry in test [10] and in test [11] was “inactive” throughout.
